# Laboratory results published in article PMC4336329 (PLoS ONE, 2015).
# In all, about 310,000 compounds went through this assay and about 14,000 (4.5%) showed an effect of 50% or more. Effects have a minus sign here. The list comes from a sample in which strong results are over-represented; it also holds similar structures and randomly drawn compounds.
# Target: human ether-à-go-go-related gene (hERG) potassium channel (human, UniProt Q12809)
# Assay: primary screen, population patch clamp on CHO cells stably expressing hERG; higher = less effect of the substance
# 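Further: peak tail current of the secondary pulse compared with the same well before compound.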
# Chain of human ether-à-go-go-related gene (hERG) potassium channel (Q12809 whole entry, looked up): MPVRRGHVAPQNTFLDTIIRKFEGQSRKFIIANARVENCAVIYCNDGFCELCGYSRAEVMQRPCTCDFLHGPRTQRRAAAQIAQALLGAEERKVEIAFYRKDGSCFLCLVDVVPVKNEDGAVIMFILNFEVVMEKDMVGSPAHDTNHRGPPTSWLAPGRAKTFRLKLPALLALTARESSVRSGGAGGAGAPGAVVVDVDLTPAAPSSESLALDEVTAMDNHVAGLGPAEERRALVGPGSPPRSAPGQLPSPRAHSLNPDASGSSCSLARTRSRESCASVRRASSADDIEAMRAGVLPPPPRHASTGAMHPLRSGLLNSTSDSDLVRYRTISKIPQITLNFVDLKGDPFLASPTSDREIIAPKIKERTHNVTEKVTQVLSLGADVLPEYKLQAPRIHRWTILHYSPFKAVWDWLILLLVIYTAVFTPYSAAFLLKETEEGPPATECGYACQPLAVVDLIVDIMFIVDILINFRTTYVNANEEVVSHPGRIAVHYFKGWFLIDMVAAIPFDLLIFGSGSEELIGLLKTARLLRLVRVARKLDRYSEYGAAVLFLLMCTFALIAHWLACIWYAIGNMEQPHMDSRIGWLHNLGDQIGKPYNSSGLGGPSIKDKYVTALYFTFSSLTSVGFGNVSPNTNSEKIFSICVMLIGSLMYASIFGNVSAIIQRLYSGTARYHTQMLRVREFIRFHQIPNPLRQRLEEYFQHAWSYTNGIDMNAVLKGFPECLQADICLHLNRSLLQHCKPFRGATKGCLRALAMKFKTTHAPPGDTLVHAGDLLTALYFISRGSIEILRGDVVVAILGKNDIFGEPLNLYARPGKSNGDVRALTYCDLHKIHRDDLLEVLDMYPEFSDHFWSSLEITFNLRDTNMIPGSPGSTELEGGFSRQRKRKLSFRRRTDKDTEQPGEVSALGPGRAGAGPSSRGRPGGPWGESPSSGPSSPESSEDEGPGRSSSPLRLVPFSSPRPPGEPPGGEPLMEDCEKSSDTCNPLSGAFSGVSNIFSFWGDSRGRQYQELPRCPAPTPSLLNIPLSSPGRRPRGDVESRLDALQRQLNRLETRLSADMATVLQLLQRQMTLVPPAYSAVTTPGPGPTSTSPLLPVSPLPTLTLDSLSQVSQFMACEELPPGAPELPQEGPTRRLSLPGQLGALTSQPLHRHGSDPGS
row,SMILES,"hERG current change (%, negative = inhibition) at 10uM"
1,C=CCn1c(C2CC(=O)N(c3ccc(C)cc3)C2)nc2ccccc21 (stereo not shown),-58.4%
2,CCn1c(N2CCN(S(=O)(=O)c3ccc(F)cc3)CC2)nc2ccccc21,-36.2%
3,CN1CCN(c2ccc(S(=O)(=O)N3CCCCC3)cc2NC(=O)Cc2c(F)cccc2Cl)CC1,-21.8%
4,COc1ccc(C2=CC(c3ccc(Cl)cc3)n3cnnc3N2)cc1OC (stereo not shown),-52%
5,NC(=O)C1CCN(C(=O)CN(c2ccc3c(c2)OCCO3)S(=O)(=O)c2ccccc2)CC1,-18%
6,COc1ccc(-n2cnc3cc(C(=O)NCC4CCCO4)ccc32)cc1 (stereo not shown),-17.9%
7,CN(C(=O)CSc1nc2c(cnn2-c2ccccc2)c(=O)[nH]1)C1CCS(=O)(=O)C1 (stereo not shown),16.1%
8,CCCCNc1nc2c(c(=O)[nH]c(=O)n2C)n1CCOc1ccccc1,3.6%
9,Cc1nc(COc2ccc(C(=O)Nc3ccccc3N3CCOCC3)cc2)cs1,-49.1%
10,COc1ccc(N=C2C(=O)N3c4c(cccc42)C(C)=CC3(C)C)cc1,9%
11,O=C(Cc1ccccc1)N1CCC(c2nc(-c3ccc(F)cc3)no2)CC1,-50.6%
12,COc1ccc(CNCCc2ccc(Cl)cc2Cl)cc1,-22.2%
13,O=C(c1ccc(-c2cccc(C(F)(F)F)c2)o1)N1CCN(c2ccccc2O)CC1,17.1%
14,COc1ccc(CNC(=O)CCN2C(=O)c3ccncc3C2=O)cc1OC,13%
15,COc1ccc(C(=O)N(C)Cc2ccccn2)cc1OC1CCN(C(C)C)CC1,9.45%
16,CNC1=C(N(C(C)=O)c2ccc(Br)cc2)C(=O)c2ccccc2C1=O,11.5%
17,CCN(CC)S(=O)(=O)c1cc(C(=O)Nc2cc(Cl)ccc2N2CCN(C)CC2)ccc1Cl,-53.5%
18,O=C(c1ccco1)N1CCN(CC(O)COc2ccc3oc4ccccc4c3c2)CC1 (stereo not shown),-66.4%
19,O=C(NCc1cccnc1)c1ccc(Cl)c(S(=O)(=O)N2CCCCCC2)c1,-36.2%
20,Cc1cc(N2CCOCC2)n2nc(-c3cccc(F)c3)cc2n1,0.119%
21,O=C(COc1ncnc2cc([N+](=O)[O-])ccc12)NC(=O)NC1CCCCC1,-56.5%
22,COc1ccc(CCn2c(C)nc3c(c(=O)c4ccccc4n3C)c2=O)cc1,-61.4%
23,Cc1ccnc(NC(=O)Nc2cccc(F)c2)c1,-4.23%
24,Cl.c1ccc2c(c1)nc(N1CCCCC1)c1ccccc12,-2.67%
25,O=C(N/N=C/c1ccc(Cl)c([N+](=O)[O-])c1)c1cc(-c2ccccc2)nc2ccccc12,17.1%
26,O=C(c1ccc(Cl)cc1)C1CCCN(Cc2cccc3cnccc23)C1 (stereo not shown),-44.8%
27,COc1ccc(-c2oc3ccc(N4CCOCC4)cc3c2C#CC2(O)CCCCC2)cc1,17.3%
28,Cc1cccc(CN2CCCC(C(=O)c3cccc(OC(C)C)c3)C2)n1 (stereo not shown),-40%

row,SMILES,"hERG current change (%, negative = inhibition) at 10uM"
1,OCCC1CN(Cc2ccc(F)cc2)CCN1CCCc1ccccc1 (stereo not shown),-68.2%
2,COc1cccc(NC(=O)CCN2C(=O)c3ccccc3Sc3ncccc32)c1,12.7%
3,COc1ccc(S(=O)(=O)N2CCCN(CC(=O)Nc3ccc(OC)c(Cl)c3)CC2)cc1,-33.3%
4,Cc1ccc(C(=O)N/C(=C\c2cccnc2)c2nc3ccccc3[nH]2)cc1,-19.7%
5,CC(=O)OC/C=C(\C)CCC=C(C)C,-0.25%
6,CCc1cc2c(=O)n(CCCOC)c(SCC(=O)Nc3oc(C)c4c(C)n[nH]c(=O)c34)nc2s1,-1.43%
7,COc1ccc2cc(C(=O)C3CCCN(Cc4cccc(C)n4)C3)ccc2c1 (stereo not shown),-66.5%
8,Cc1ccc2c(c1)C(c1ccccc1)=NCC(=O)N2,-12.8%
9,O=C(NCCN1CCOCC1)c1ccccc1N1C(=O)[C@@H]2Cc3c([nH]c4ccccc34)C(c3ccccc3)N2C1=O (stereo partly shown),-20.4%
10,COc1ccc(Cl)cc1NC(=O)C(C)N1CCc2ccccc21 (stereo not shown),23.9%
11,O=[N+]([O-])c1ccc(C[n+]2cc(-c3ccccc3)n3c2CCCCC3)cc1.[Br-],-35.3%
12,CCn1c(SCC(=O)c2ccc(Cl)s2)nnc1-c1cccs1,-35.5%
13,CCOc1cc(C(=O)N(C)CC(=O)Nc2cccc(F)c2)ccc1OCC(=O)N1CCCCC1,-14.1%
14,COC(=O)c1[nH]c2c(c1C)C(=O)CC(c1ccc(OC)cc1)C2 (stereo not shown),11%
15,Cc1nc(SCC(=O)Nc2ccc(CN3CCCC3)cc2)c2c(C)c(C)sc2n1,-35.3%
16,CCC(C)NC(=O)CCc1c(C)nc2c(c(C)nn2-c2ccccc2)c1C (stereo not shown),-1.82%
17,CCS(=O)(=O)c1nc(S(=O)(=O)c2ccc(C)cc2)c(NCCCn2ccnc2)s1,-26.5%
18,COc1ccc(-c2csc(N(CC3CCCO3)C(=O)c3cccs3)n2)cc1 (stereo not shown),-11.4%
19,CNS(=O)(=O)c1ccc2c3c(cccc13)C(=O)N2,9.73%
20,C=CCN1C(=O)C(Cc2ccc(F)cc2)S/C1=N/N=C/c1cccs1 (stereo not shown),-9.46%
21,CCn1cc(CN2CCN(CCc3ccccc3)C(CCO)C2)c(C)n1 (stereo not shown),-31%
22,N#CC1=C(SCC(=O)Nc2cccc3cccnc23)NC(=O)C(C#N)C12CCCCC2 (stereo not shown),-20.7%
23,Cl.Clc1ccc(CNCC2CCCO2)c(Cl)c1 (stereo not shown),-2.74%
24,O=C1OC(Nc2cc(Br)cc3cccnc23)c2ccccc21 (stereo not shown),-9.92%
25,COc1ccc(C(=O)CSc2nnc(CN3CCCCC3)n2-c2ccc(F)cc2)cc1,-57.7%
26,CC(C)(OC(=O)c1ccc(C(F)(F)F)cc1)c1cc2ccccc2c(=O)o1,14.6%
27,COc1ccc(N2CCN(CCNC(=O)CCNS(=O)(=O)c3cccs3)CC2)cc1,-24.7%
